Inconclusive results are not listed. Activity calls are given as the source filed them. Calls follow the shape of the dose curve; as a rule, active = well fitted inhibition curve with a large enough effect in the repeat runs; inconclusive = weak or mixed curves; inactive = flat fitted curve, though single readings scatter.
biological target: Cytochrome P450 2D6 (Homo sapiens) (UniProt P10635); experiment: Cytochrome P450 family 2 subfamily D member 6 (CYP2D6) small molecule antagonists: luciferase biochemical (cell-free) qHTS assay (AID 1645840); conditions: P450-Glo CYP2D6 enzyme, luciferin luminescence, 1 h; series mostly up to 57.4 µM; also: nearly all actives have a fitted effect of over 55% in size
Sequence (P10635 whole entry, looked up): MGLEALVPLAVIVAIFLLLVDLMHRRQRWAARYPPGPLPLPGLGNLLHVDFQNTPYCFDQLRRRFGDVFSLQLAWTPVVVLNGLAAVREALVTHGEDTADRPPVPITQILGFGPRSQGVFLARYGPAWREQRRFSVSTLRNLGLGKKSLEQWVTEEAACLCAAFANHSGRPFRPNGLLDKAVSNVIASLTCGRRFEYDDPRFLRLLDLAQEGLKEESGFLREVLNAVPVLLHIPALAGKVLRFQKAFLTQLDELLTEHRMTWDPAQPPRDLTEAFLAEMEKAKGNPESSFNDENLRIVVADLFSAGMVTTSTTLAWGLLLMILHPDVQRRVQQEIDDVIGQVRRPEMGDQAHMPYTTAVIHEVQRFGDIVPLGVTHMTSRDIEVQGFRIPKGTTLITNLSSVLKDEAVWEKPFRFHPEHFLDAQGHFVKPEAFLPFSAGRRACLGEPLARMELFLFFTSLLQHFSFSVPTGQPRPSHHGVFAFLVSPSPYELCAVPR
Description: National Center for Advancing Translational Sciences [NCATS] Assay Overview: Cytochrome P450 (CYP) enzymes are membrane-bound hemeproteins that play a key role in metabolism of drugs and xenobiotics. Assaying the effect of chemicals on CYP isozymes is useful to minimize the adverse drug reactions and toxicities in drug development process. Chemical compounds were tested for their effect on CYP enzyme activities by using P450-Glo (TM) screening systems (Promega Corporation, Madison, WI). These systems provide a luminescent method containing proluciferin substrates and are converted to luciferin products by CYP isozymes. The luciferin products formed are detected with a luciferin detection reagent, and the amount of light produced is proportional to CYP activity. P450-Glo (TM) CYP2D6 screening system (Catalog. No. V9890) was used to detect the compounds that interfere in CYP2D6 activity.
Assay Protocol Summary: Two ul of enzyme-substrate mix was dispensed into medium binding white/solid 1536-well plates (Greiner Bio-One North America Inc., Monroe, NC) using a Flying Reagent Dispenser (FRD, Aurora Discovery, San Diego, CA). […] The assay plates were incubated at room temperature for 10 min. Then 2 ul of NADPH regeneration solution was added to each well of the assay plates using an FRD and incubated at room temperature for 1 h. The reaction was stopped by adding 4 ul of detection reagent using an FRD and after 20 min incubation at room temperature, the luminescence signal was measured using a ViewLux plate reader (Perkin Elmer, Shelton, CT). Data were expressed as relative luminescence units.
Potency is read from the fitted curve at half-maximal effect.

SMILES	Potency
CC#CCn1c(N2CCCC(N)C2)nc2c1c(=O)n(Cc1nc(C)c3ccccc3n1)c(=O)n2C (stereo not given)	inactive
CC(C)NC(=O)COc1cccc(-c2nc(Nc3ccc4[nH]ncc4c3)c3ccccc3n2)c1	2.68 µM (active)
CC(C)(C)c1ccc(C(=O)Nc2cn3cc(-n4ccnc4)ccc3n2)cc1	inactive
O=C(Nc1nnc(-c2ccc3c(c2)OCCO3)o1)C1CCCCC1	inactive
FC(F)(F)c1ccc(/C=C/c2nc(COc3ccc(CCCCn4ccnn4)cc3)co2)cc1	inactive
CC(C)(C)Sc1c(CC(C)(C)C(=O)O)n(Cc2ccc(Cl)cc2)c2ccc(OCc3ccc4ccccc4n3)cc12	inactive
CCC[C@@]1(CCc2ccccc2)CC(O)=C([C@H](CC)c2cccc(NS(=O)(=O)c3ccc(C(F)(F)F)cn3)c2)C(=O)O1	6.01 µM (active)
Cc1c(Cl)cccc1S(=O)(=O)Nc1nc(NCCc2ccccc2)nc2c1CN(Cc1ccccc1)CC2	4.77 µM (active)
CC(=O)c1ccc2c(c1)[C@H](NC(=O)c1ccc(F)c(Cl)c1)[C@H](O)C(C)(C)O2	0.674 µM (active)
CC(C)(Cc1ccccc1)NCC(O)c1ccc(O)c(NS(C)(=O)=O)c1 (stereo not given)	3.79 µM (active)
COc1ccc(CCN(C)CCCOc2nsc(-c3ccccc3)n2)cc1OC	1.51 µM (active)
Cc1nc(NC(=O)N2CCC[C@H]2C(N)=O)sc1-c1ccnc(C(C)(C)C(F)(F)F)c1	inactive
O=S(=O)(c1ccc(Cl)cc1)N1CCN(c2ccnc3cc(Cl)ccc23)CC1	8.49 µM (active)
COc1ccc(NC(=O)c2ccc(C(=N)N(C)C)cc2)c(C(=O)Nc2ccc(Cl)cn2)c1	inactive
N#Cc1ccc(Nc2nc(-c3ccc(O)cc3O)cs2)cc1C(F)(F)F	5.35 µM (active)
CCCc1ccc(OCC(=O)N(Cc2nc(-c3cccnc3)no2)C(C)C)cc1	19 µM (active)
Cc1noc(C)c1-c1cc(O)cc(C(O)c2ccccc2)c1 (stereo not given)	16.9 µM (active)
O=C(N[C@H](Cc1cscn1)C(=O)N[C@@H](CC1CCCCC1)[C@@H](O)[C@@H](O)C1CC1)c1nc2ccccc2[nH]1	19 µM (active)
C#CC(=O)N(c1ccc(OC)cc1OC)C(C(=O)NCC(=O)OCC)c1cccs1 (stereo not given)	12 µM (active)
O=C(NCCCN1CCOCC1)c1cnn2c(-c3ccccc3)cc(-c3ccccc3)nc12	inactive

SMILES	Potency
CCCCNc1ncc2c(-c3ccc(S(=O)(=O)N4CCOCC4)cc3)nn(C3CCC(O)CC3)c2n1 (stereo not given)	inactive
C[C@H](CN(C)C)Oc1nc(Nc2cc3cccc(Cl)c3cn2)cnc1C#N	0.674 µM (active)
CC#C[C@@H](CC(=O)O)c1ccc(OCc2cccc(-c3ccc(C(F)(F)F)cc3)c2)cc1	inactive
COc1ccncc1C(=O)NC(=O)Nc1ccc(-c2ccccc2)c(C(F)(F)F)c1	19 µM (active)
CN1CC(O)c2cc(N=NC(N)=O)c(O)cc21 (stereo not given)	inactive
CCN(CCNC(=O)Nc1ccccc1Br)c1cccc(C)c1	1.9 µM (active)
CCOC(=O)N1CCC(CN(Cc2ccc(Cl)cc2)Cc2ccc([N+](=O)[O-])s2)C1 (stereo not given)	3.01 µM (active)
Oc1cccc(C2NC(=S)Nc3cccc(F)c32)c1 (stereo not given)	7.56 µM (active)
O=C(NCC(=O)N1CCCC1)Nc1ccc2cnccc2c1	12 µM (active)
COc1cc(CN(CCN)C(=O)c2cccs2)ccc1OCc1ccccc1	0.849 µM (active)
Fc1ccc(-c2nc(C3CCNCC3)sc2-c2ccnc(NC3CC3)n2)cc1	6.01 µM (active)
C[C@H](Nc1ncnc2nc[nH]c12)c1cc2cccc(Cl)c2c(=O)n1-c1ccccc1	inactive
C=C(C)[C@@H]1CC=C(COC(=O)NC(=O)c2ncn3c(=O)n(C)nnc23)CC1	inactive
COc1cccc(N2CCN(C3=Nc4c(F)cccc4[C@H](CC(=O)O)N3c3cc(C(F)(F)F)ccc3OC)CC2)c1	inactive
Cc1nc(C#Cc2ccnc(Cl)c2)c(C)n1-c1ccc(F)cc1	19 µM (active)
Cc1onc(-c2ccccc2)c1C(=O)N1CCN(c2ccc([N+](=O)[O-])cc2Cl)CC1	5.35 µM (active)
O=C(CN1C2=NCCN2c2ccccc21)c1ccc(-c2ccccc2)cc1	4.77 µM (active)
CCn1c(=O)n([C@H]2CCCN(c3nccc(-c4cc5ccccc5o4)n3)C2)c2ccccc21	inactive
COc1ccccc1OCCNCC(O)CCOc1cccc2[nH]c3ccccc3c12 (stereo not given)	0.301 µM (active)
Cc1cc(NC(=O)c2cccc(NC(=O)/C=C/CN(C)C)c2)ccc1Nc1nccc(-c2cccnc2)n1	10.7 µM (active)
